Test results as given in PubChem BioAssay (NCATS).
Values joined by “and” are separate entries in the source; they are usually repeats but may differ in a detail not shown here. Identical values can stand only once. Results filed as inconclusive are left out. Entries that show only a call come without a potency. Active and inactive are the calls of the source. The call rests on the fitted dose curve; in most records, active means well fitted inhibition curve with a large enough effect; inconclusive means small, poorly fitted or top-dose-only effect; inactive means flat fitted curve, though single readings scatter.

molecular target: Voltage-gated inwardly rectifying potassium channel KCNH2 (Homo sapiens) (UniProt Q12809); test: qHTS Assay for Small Molecule Inhibitors of the Human hERG Channel Activity (AID 588834); conditions: U2OS BacMam hERG, FluxOR thallium flux fluorescence; series mostly up to 46.1 µM;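 further: lower thallium flux fluorescence means stronger hERG block; nearly all actives have a fitted effect of over 50% in size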
Outline: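 Step 1: BacMam hERG transduction of U2OS, 4 hrs RT. Step 2: overnight 37 °C, plate 2000 cells/well, 4 hr. Step 3: FluxOR load, compound 10 min, stimulate, read fluorescence.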
Potency means the concentration at half of the fitted maximal effect.

Voltage-gated inwardly rectifying potassium channel KCNH2 (Homo sapiens), sequence (Q12809 whole entry, looked up): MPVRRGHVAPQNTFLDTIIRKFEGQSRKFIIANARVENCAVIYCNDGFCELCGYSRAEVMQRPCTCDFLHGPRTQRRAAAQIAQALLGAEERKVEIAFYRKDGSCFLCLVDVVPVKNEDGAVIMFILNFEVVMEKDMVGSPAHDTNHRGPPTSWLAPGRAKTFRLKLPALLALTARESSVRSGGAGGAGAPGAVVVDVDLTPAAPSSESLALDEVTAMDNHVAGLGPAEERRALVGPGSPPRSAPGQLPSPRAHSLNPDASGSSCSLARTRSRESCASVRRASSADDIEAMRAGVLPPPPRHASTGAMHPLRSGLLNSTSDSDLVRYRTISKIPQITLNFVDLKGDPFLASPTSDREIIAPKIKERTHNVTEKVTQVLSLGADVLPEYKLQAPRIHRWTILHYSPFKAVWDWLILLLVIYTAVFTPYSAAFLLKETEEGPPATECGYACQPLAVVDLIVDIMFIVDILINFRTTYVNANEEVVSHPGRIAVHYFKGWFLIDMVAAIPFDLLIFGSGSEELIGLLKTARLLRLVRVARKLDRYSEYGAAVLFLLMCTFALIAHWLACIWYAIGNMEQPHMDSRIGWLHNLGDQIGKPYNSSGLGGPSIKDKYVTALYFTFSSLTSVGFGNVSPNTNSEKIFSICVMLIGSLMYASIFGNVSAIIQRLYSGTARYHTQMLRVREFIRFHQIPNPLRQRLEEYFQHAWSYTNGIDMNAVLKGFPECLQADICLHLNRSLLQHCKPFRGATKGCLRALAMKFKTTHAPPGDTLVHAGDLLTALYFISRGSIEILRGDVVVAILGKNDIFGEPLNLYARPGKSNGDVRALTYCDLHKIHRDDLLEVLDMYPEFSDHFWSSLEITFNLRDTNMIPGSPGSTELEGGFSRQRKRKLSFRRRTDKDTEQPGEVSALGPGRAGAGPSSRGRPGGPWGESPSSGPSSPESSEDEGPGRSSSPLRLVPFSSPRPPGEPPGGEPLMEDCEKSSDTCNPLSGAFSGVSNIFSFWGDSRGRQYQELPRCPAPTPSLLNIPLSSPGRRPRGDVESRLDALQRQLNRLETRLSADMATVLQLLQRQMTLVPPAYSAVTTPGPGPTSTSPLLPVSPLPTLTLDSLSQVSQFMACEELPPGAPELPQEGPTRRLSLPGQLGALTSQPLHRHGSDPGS

Compound	Potency
O=c1cc[nH]c(=O)[nH]1	inactive
O=c1cc(CO)occ1O	inactive
CC(C)(C)C(=O)NCCCC(=O)O	inactive
O=C1OC(OC(=O)c2cccnc2Nc2cccc(C(F)(F)F)c2)c2ccccc21 (stereo unspecified)	inactive
NCC(=O)CCC(=O)O	inactive
Cc1cccc(C)c1NC(=O)CN(CC(=O)O)CC(=O)O	inactive
NC(=O)NC(=O)Cc1ccccc1	inactive
O=C(O)CC(O)C(=O)O (stereo unspecified)	inactive
CSc1ccc2c(c1)C(N1CCN(C)CC1)Cc1ccccc1S2 (stereo unspecified)	2.24 µM (active)
CC(=O)NC(Cc1ccccc1)C(=O)O (stereo unspecified)	inactive
Cc1cc2c(cc1S(N)(=O)=O)S(=O)(=O)CCC2	inactive
CCN(CC)CCSC(=O)C(c1ccccc1)c1ccccc1	2.51 µM (active) and 4.47 µM (active)
CN(C)CCN(Cc1ccccc1)c1ccccn1	12.6 µM (active)
NC(CSCC(=O)O)C(=O)O (stereo unspecified)	inactive
COc1cc(C(=O)N2CCOCC2)cc(OC)c1OC	inactive
CCCCCCCCCCCCCCCCCCOCC(O)CO (stereo unspecified)	inactive
Cc1cc(O)cc2c1O[C@](C)(CCC[C@H](C)CCC[C@H](C)CCCC(C)C)CC2	inactive
Oc1cn2c(n1)Nc1ccc(Cl)c(Cl)c1C2	inactive
O=C(O)[C@@H]1CSCN1	inactive

Compound	Potency
C#CCN(C)Cc1ccccc1	inactive
CCC(=O)Nc1ccc(O)cc1	inactive
CC1(C)CO[C@@H](CC(=O)O)CN1	inactive
CN1CCCCC1CCN1c2ccccc2Sc2ccc(S(C)=O)cc21 (stereo unspecified)	inactive
CCOc1ccc2ccccc2c1C(=O)N[C@@H]1C(=O)N2[C@@H]1SC(C)(C)[C@@H]2C(=O)O	inactive
CCCCOc1cc(C(=O)OCCN(CC)CC)ccc1N	4.47 µM (active)
Cc1ccc2nc(N)[nH]c(=O)c2c1Sc1ccncc1	inactive
Cc1cc(CC(=O)O)n(C)c1C(=O)c1ccc(Cl)cc1	inactive
COc1cc2[nH]c(=O)[nH]c(=O)c2cc1OC	inactive
CC(=O)Nc1ccc(/C=N/NC(N)=S)cc1	inactive
COc1ccc(S(=O)(=O)Nc2nnc(CC(C)C)s2)cc1	inactive
C[C@@H]1CN(c2c(F)c(F)c3c(=O)c(C(=O)O)cn(C4CC4)c3c2F)C[C@H](C)N1	inactive
CC(=O)Oc1ccc(C2(c3ccc(OC(C)=O)cc3)C(=O)Nc3ccccc32)cc1	inactive
CC(=O)CCC(=O)O	inactive
O=C(O)COc1nn(Cc2ccccc2)c2ccccc12	inactive
CCCOC(=O)c1ccccc1	inactive
Cc1c(Cl)cccc1Nc1ccccc1C(=O)O	inactive
CCOC(=O)[C@H](CCc1ccccc1)N[C@@H](C)C(=O)N1C(=O)N(C)C[C@H]1C(=O)O	inactive
CC(=O)c1ccc2c(c1)N(CCCN(C)C)c1ccccc1S2	4.47 µM (active)

molecular target: Luciferin 4-monooxygenase (Photinus pyralis) (UniProt P08659); test: Biochemical firefly luciferase enzyme assay for NPC (AID 624030); further: nearly all actives have a fitted effect of over 70% in size; conditions: purified P. pyralis luciferase, luminescence, 5 min; series mostly up to 58.6 µM
Outline: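 Direct inhibition of firefly luciferase enzyme (10 nM final, 50 mM Tris Acetate) assessed by luminescence within 5 minutes. Percent activity scaled between DMSO and PTC124 positive control, with concentration-effect curves classified by fit quality and response.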

Luciferin 4-monooxygenase (Photinus pyralis), sequence (P08659 whole entry, looked up): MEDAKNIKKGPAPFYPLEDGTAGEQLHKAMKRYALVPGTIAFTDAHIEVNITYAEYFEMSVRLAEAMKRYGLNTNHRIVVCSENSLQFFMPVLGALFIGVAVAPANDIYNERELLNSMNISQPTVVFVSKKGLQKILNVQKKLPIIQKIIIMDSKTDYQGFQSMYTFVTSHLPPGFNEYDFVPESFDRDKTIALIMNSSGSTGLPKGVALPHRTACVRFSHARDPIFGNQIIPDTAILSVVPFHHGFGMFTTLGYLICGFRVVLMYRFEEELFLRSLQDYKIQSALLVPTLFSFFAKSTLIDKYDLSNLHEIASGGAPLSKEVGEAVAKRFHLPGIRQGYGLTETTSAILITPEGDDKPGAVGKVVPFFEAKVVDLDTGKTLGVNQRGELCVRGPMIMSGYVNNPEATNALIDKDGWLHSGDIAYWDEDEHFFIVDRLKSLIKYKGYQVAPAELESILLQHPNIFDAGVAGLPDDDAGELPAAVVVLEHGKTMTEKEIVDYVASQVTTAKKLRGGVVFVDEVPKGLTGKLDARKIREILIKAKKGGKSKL

Compound	Potency
O=c1cc[nH]c(=O)[nH]1	inactive
O=c1cc(CO)occ1O	inactive
CC(C)(C)C(=O)NCCCC(=O)O	inactive
O=C1OC(OC(=O)c2cccnc2Nc2cccc(C(F)(F)F)c2)c2ccccc21 (stereo unspecified)	inactive
NCC(=O)CCC(=O)O	inactive
Cc1cccc(C)c1NC(=O)CN(CC(=O)O)CC(=O)O	inactive
NC(=O)NC(=O)Cc1ccccc1	inactive
O=C(O)CC(O)C(=O)O (stereo unspecified)	inactive
CSc1ccc2c(c1)C(N1CCN(C)CC1)Cc1ccccc1S2 (stereo unspecified)	inactive
CC(=O)NC(Cc1ccccc1)C(=O)O (stereo unspecified)	inactive
Cc1cc2c(cc1S(N)(=O)=O)S(=O)(=O)CCC2	inactive
CCN(CC)CCSC(=O)C(c1ccccc1)c1ccccc1	inactive
CN(C)CCN(Cc1ccccc1)c1ccccn1	inactive
NC(CSCC(=O)O)C(=O)O (stereo unspecified)	inactive
COc1cc(C(=O)N2CCOCC2)cc(OC)c1OC	inactive
CCCCCCCCCCCCCCCCCCOCC(O)CO (stereo unspecified)	inactive
Cc1cc(O)cc2c1O[C@](C)(CCC[C@H](C)CCC[C@H](C)CCCC(C)C)CC2	inactive
Oc1cn2c(n1)Nc1ccc(Cl)c(Cl)c1C2	inactive
O=C(O)[C@@H]1CSCN1	inactive

Compound	Potency
C#CCN(C)Cc1ccccc1	inactive
CCC(=O)Nc1ccc(O)cc1	inactive
CC1(C)CO[C@@H](CC(=O)O)CN1	inactive
CN1CCCCC1CCN1c2ccccc2Sc2ccc(S(C)=O)cc21 (stereo unspecified)	inactive
CCOc1ccc2ccccc2c1C(=O)N[C@@H]1C(=O)N2[C@@H]1SC(C)(C)[C@@H]2C(=O)O	inactive
CCCCOc1cc(C(=O)OCCN(CC)CC)ccc1N	inactive
Cc1ccc2nc(N)[nH]c(=O)c2c1Sc1ccncc1	inactive
Cc1cc(CC(=O)O)n(C)c1C(=O)c1ccc(Cl)cc1	inactive
COc1cc2[nH]c(=O)[nH]c(=O)c2cc1OC	inactive
CC(=O)Nc1ccc(/C=N/NC(N)=S)cc1	inactive
COc1ccc(S(=O)(=O)Nc2nnc(CC(C)C)s2)cc1	inactive
C[C@@H]1CN(c2c(F)c(F)c3c(=O)c(C(=O)O)cn(C4CC4)c3c2F)C[C@H](C)N1	inactive
CC(=O)Oc1ccc(C2(c3ccc(OC(C)=O)cc3)C(=O)Nc3ccccc32)cc1	inactive
CC(=O)CCC(=O)O	inactive
O=C(O)COc1nn(Cc2ccccc2)c2ccccc12	inactive
CCCOC(=O)c1ccccc1	inactive
Cc1c(Cl)cccc1Nc1ccccc1C(=O)O	32.2 µM (active)
CCOC(=O)[C@H](CCc1ccccc1)N[C@@H](C)C(=O)N1C(=O)N(C)C[C@H]1C(=O)O	inactive
CC(=O)c1ccc2c(c1)N(CCCN(C)C)c1ccccc1S2	inactive
